High-throughput results (PubChem BioAssay)
WRN inhibitor – blocks human WRN helicase; actives 0.46% (n = 360,000); Potency, µM (series often up to 114 µM), without a hit: at the highest dose activity change, negative = inhibition, hits mostly inhibitors; WRN helicase unwinding, fluorescent forked duplex, kinetic; Q14191; AID 651768; further: on the % scale 0 is the no-effect control and ±100 the full control effect; nearly all actives have a fitted effect of over 55% in size
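Fluorescence dequenching readout, ex 525 nm/em 598 nm, kinetic mode: forked duplex DNA (100 nM final) with adjacent fluorophore and quencher unwound by WRN (20 nM final) with 2 mM ATP. Compound preincubation 15 min, room temperature.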
POLH inh – blocks human DNA polymerase eta activity; Q9Y253; Potency, µM (series often up to 114 µM), for the others: at the top dose activity change, negative = inhibition, hits mostly inhibitors; actives 1.2% (n = 390,000); recombinant Pol eta, fluorescent DNA replication assay; further: on the % scale 0 is the no-effect control and ±100 the full control effect
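Pol eta (10 nM) was preincubated with compounds for 15 min at room temperature, after which fluorescent replication substrate (50 nM final) was added to start the reaction. Fluorescence was read kinetically at 0 and 10 min.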
POLI inh – blocks human DNA polymerase iota activity; Q9UNA4; Pol iota fluorescent replication assay, 10 min; actives 1% (n = 390,000); Potency, µM (doses to about 115 µM), for the others: top-dose activity, negative = inhibition, actives largely listed as inhibitors
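Pol iota at 10 nM preincubated 15 min with compounds at room temperature; reaction started with fluorescent substrate, 50 nM final. Fluorescence read kinetically at 0 and 10 min; buffer-only wells as negative control.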
FEN1 inhibitor – human FEN1 inhibition | Potency, µM (highest dose often 114 µM), inactives show top-dose activity change, negative = inhibition, hits mostly inhibitors | actives 0.35% (n = 390,000) | AID 588795 | Recombinant FEN1 flap cleavage, fluorescence, 15 min; further: on the % scale 0 is the no-effect control and ±100 the full control effect; nearly all actives have a fitted effect of over 65% in size
Target sequence (P39748 whole entry, looked up): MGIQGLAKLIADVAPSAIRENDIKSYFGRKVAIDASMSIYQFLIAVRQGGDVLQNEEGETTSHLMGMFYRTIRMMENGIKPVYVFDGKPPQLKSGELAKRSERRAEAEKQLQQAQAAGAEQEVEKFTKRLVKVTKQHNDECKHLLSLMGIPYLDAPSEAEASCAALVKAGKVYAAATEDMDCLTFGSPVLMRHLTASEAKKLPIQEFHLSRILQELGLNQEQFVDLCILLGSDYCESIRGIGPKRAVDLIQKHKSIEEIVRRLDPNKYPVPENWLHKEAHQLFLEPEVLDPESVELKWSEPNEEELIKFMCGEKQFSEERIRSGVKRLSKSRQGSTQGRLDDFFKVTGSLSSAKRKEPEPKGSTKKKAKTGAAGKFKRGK
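Compounds are tested as a concentration series against 10 nM FEN1; after a 15 min room-temperature preincubation, 50 nM substrate starts cleavage, with plate reads at 0 and 15 min. Normalized responses are fitted by a Hill equation.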
POLK inh – blocks human DNA polymerase kappa activity; actives 0.53% (n = 400,000); purified Pol kappa, fluorescent DNA synthesis assay, 10 min; Potency, µM (top dose mostly 107 µM), without a hit: top-dose activity, negative = inhibition, usual class: inhibitors; Q9UBT6; AID 588579; further: on the % scale 0 is the no-effect control and ±100 the full control effect
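Kinetic fluorescence screen: compound preincubated 15 min RT with 10 nM enzyme; 50 nM substrate (final) initiates; reads at 0/10 min.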
Pol beta inh – DNA polymerase beta (human) inhibition. Pol beta primer extension/strand displacement, fluorescence kinetic. AID 485314. Potency, µM (doses to about 114 µM), for the others: at the highest dose activity change, negative = inhibition, hits mostly inhibitors. actives 1.3% (n = 340,000); further: on the % scale 0 is the no-effect control and ±100 the full control effect
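Preincubation: enzyme (10 nM) with compound, 15 min, RT. Reaction: substrate added to 50 nM final. Reads: 0 and 10 min. Analysis: normalized, Hill fit.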
* marks the source's active call; other numbers are inactive results; ? = inconclusive; / = no result given; ! = not confirmed by another sample; [ ] = dose if it differs, or a comment. A selection: hits, their analogues and other compounds. The true share with any hit is near 2.4%. The call rests on the fitted dose curve; in most records, active means well fitted curve in the direction sought with a large enough effect; inconclusive means small, poorly fitted or top-dose-only effect, or another doubt; inactive means no such curve, though single readings can be large; an effect the other way counts as inactive or inconclusive. Potency means the concentration at half of the fitted maximal effect.

SMILES	WRN inhibitor	POLH inh	POLI inh	FEN1 inhibitor	POLK inh	Pol beta inh
CCC(=O)Nc1nnc(Sc2ccc(N(C)C)cc2)s1	-29%	-4%	?	-1%	-9%	50µM*
CC(C)c1ccc(S(=O)(=O)Nc2ccc(O)c(Sc3ncn[nH]3)c2)cc1	2%	-24%	3%	9%	-1%	-14%
CCN(C(=O)COC(=O)c1ccc2c(c1)OCO2)c1ccccc1	-10%	2%	94%	5%	-10%	/
COc1cccc(NS(=O)(=O)c2ccc3[nH]cc(C(=O)N(C)Cc4ccco4)c(=O)c3c2)c1	-15%	?	79µM*	-8%	?	?
CCOC(=O)c1c(NC(=O)CSc2nnc(C)s2)sc2c1CCN(C)C2	?	?	11µM*	-11%	-27%	2%
COC(=O)CCC(=O)NC(=S)Nc1ccc(S(=O)(=O)Nc2cc(C)on2)cc1	-2%	-8%	-4%	-3%	1%	-4%
COC1=C/C(=C/c2c(N)n3nc(-c4ccc(C)cc4)sc3nc2=O)C=CC1=O	-10%[11.6 µM]	22µM*	14µM*	?	-10%	56µM*
O=c1cc(-c2ccc(O)c(O)c2)oc2cc(O[C@@H]3O[C@H](CO)[C@@H](O)[C@H](O)[C@H]3O)cc(O)c12	?	8.9µM*	6.3µM*	?	2.5µM*	/
C=C/C(C)=C/C[C@H]1C(=C)CCC2[C@](C)(C(=O)O)CCC[C@@]21C (some centres undefined)	-19%	8.9µM*	?	-2%	?	/
CCOc1ccccc1-n1c(C)cc(C=O)c1C	1%	-23%	195%	5%	-4%	15%
O=C(COc1ccc(Cl)cc1)OCC(=O)N1CCCCCC1	0%	-3%	2%	0%	4%	35µM*
COc1ccc(N(CC(O)Cn2c(C)nc3ccccc32)S(=O)(=O)c2ccc(C)cc2)cc1 (centres undefined)	-15%	-19%	2%	-2%	4%	15%
Cc1ccc(-c2cc(C(=O)Nc3ccc(S(=O)(=O)Nc4onc(C)c4C)cc3)c3ccccc3n2)cc1	1%[11.6 µM]	89µM*	43%	5%	-10%	?
CCOC(=O)COc1ccccc1/C=C\[N+](=O)[O-]	32µM*	-13%	-22%	6%	-8%	-1%
CCCCCC(=O)Cc1cc(O)cc2c1C(=O)Oc1cc(O)c(C(=O)O)c(CCCCC)c1O2	45µM*	18µM*	71µM*	?	79µM*	45µM*
COc1ccc(N2Cc3cccc(C(=O)O)c3C2=O)cc1	50µM*	4µM*	?	-16%	?	7.1µM*
CCOc1cc2c(C#N)c(N3CCCC3)nc(N)c2c(N)n1	8%	-4%	21%	6%	-7%	/
O=C(Nc1nnc(C23CC4CC(CC(C4)C2)C3)s1)c1ccc(N2C(=O)CCC2=O)cc1	-15%[57.1 µM]	?	?	3%	-41%	10µM*
Cn1nnnc1SCC1=C(C(=O)O)N2C(=O)C(NC(=O)C(OC=O)c3ccccc3)C2SC1 (centres undefined)	/	/	/	/	22µM*	/
CCOc1ccc(NC(=O)c2ccc3[nH]c(=O)c(=O)[nH]c3c2)cc1	1%	-6%	54%	7%	2%	9%
CC(C)Cn1c(SCc2nnc(-c3cccs3)o2)nc(O)cc1=O	-7%[57.1 µM]	?	25µM*	-2%	-42%	-6%
CCN(CC)c1ccc(NS(=O)(=O)c2cc3[nH]c(=O)c(=O)[nH]c3cc2C)c(C)c1	/	-24%	?	1%	?	50µM*
COc1cc(NC(=O)CN2CCN(c3ccccn3)CC2)cc(OC)c1OC	4%	-6%	-12%	14%	0%	16%
O=C(CCC1CC(=O)Nc2ccccc21)NCc1ccccc1 (centres undefined)	-11%	89µM*	?	-19%	-21%	-11%
O=C(O)c1c2c(nc3ccc(F)cc13)CCC2	-2%	-12%	3%	-17%	-4%	0%
SMILES	WRN inhibitor	POLH inh	POLI inh	FEN1 inhibitor	POLK inh	Pol beta inh
CCN1CCc2nc3sc(C(=O)c4ccccc4)c(N)c3cc2C1	/	4%	69%	-15%	-16%	10%
O=C(O)c1ccc2cccnc2n1	?	?	124%	-1%	-9%	3%
O=C(N/N=C/c1ccccn1)c1cc(-c2ccc3ccccc3c2)n[nH]1	?	?	?	45µM*	-25%	20µM*
CC1=NN(c2ccc(C)cc2C)C(=O)C1C(c1ccccc1O)C1C(=O)N(c2ccc(C)cc2C)N=C1C (centres undefined)	-11%[57.1 µM]	-9%	0.89µM*	-9%	-11%	39%
CCC(NC(C)C)C(O)c1ccc(O)c(O)c1 (centres undefined)	/	-7%	?	?	8%[60.1 µM]	22%
Cc1cc(/C=C2/C(=N)N3C(c4ccccc4)=CSC3=NC2=O)c(C)n1-c1ccc(Cl)cc1	0%	-4%	39%	-10%	-3%	/
Cc1ccc2c(cnn2C(=O)CCC(=O)NCc2cccc(Br)c2)c1	1%	-13%	12%	-12%	-3%	37%
CN(CC(=O)Nc1cccc(F)c1)C(=O)c1ccc(OCc2cn3ccccc3n2)cc1	-5%[11.6 µM]	-17%	45µM*	11%	-29%	/
O=C(COC(=O)c1cn(-c2ccccc2)nc1-c1ccccc1)Nc1ncc(Cl)cc1Cl	?	35µM*	?	9%	?	?
Cc1cc(C)c2nc(N3CCCN(C(=O)c4ccco4)CC3)c(C#N)cc2c1	-32%	?	-11%	-21%	-20%	40µM*
CN(CCOc1ccc(Cl)cc1)C(=O)c1cccc(S(=O)(=O)N2CCN(c3ccc(F)cc3)CC2)c1	-6%	-23%	15%	-11%	-5%	/
O=C(O)c1cc(N=Nc2ccc(-c3ccc(N=Nc4ccc(O)c(C(=O)O)c4)cc3)cc2)ccc1O	/	/	/	/	6µM*	/
O=C1c2ccccc2C(=O)N1CCSc1ncn[nH]1	-2%	5%	18%	3%	6%	-2%
CCOC(=O)c1nc2sc(C)c(C)c2c(=O)[nH]1	2%	-11%	68%	-14%	12%	32%
Cc1cc(-c2csc(N)n2)c(C)n1C	?	?	?	?	-16%	0%
COc1ccc(N=C2S/C(=C\c3ccco3)C(=O)N2CC(C)C)cc1	9%	-10%	-3%	-5%	-2%	79µM*
O=C(NNC(=O)c1cccnc1)NC1CCCCC1	3%	-2%	-1%	-2%	-3%	0%
CS(=O)(=O)c1ccc(C(=O)Nc2ccc(-c3nc4ccccc4[nH]3)cc2)cc1	8%	3%	-22%	12%	6%	0%
COc1cc2cc(Oc3ccc4ccc(=O)oc4c3)c(=O)oc2cc1OC(=O)/C=C/c1ccccc1	1%	-2%	-12%	-30%	-21%	11%
O=S(=O)(O)c1cccc(N=Nc2c(O)ccc3ccccc23)c1	-15%	?	11%	?	-11%	?
Cc1cccc(C)c1OCC(=O)N/N=C/c1cc2c(cc1[N+](=O)[O-])OCO2	-10%	4%	0%	-1%	-10%	-1%
